Most compounds without a hit are left out; they make up all but 1.2% or so of the library.
PglD DTNB: blocks C. jejuni PglD acetyltransferase activity; 360,000 tested, 0.098% active; purified PglD enzyme, DTNB colorimetric CoA detection; AID 602405; inhibition, % at 12.5 µM; in the data active means inhibition above about 16%, passing the limit was not always enough
miR122 inh: inhibitors of miR-122 in Huh7 cells; Huh7 miR-122 Renilla luciferase sensor, 48 h; neutral wells = 0, positive control = 100; activation (reporter increase), % at 12.5 µM; 340,000 tested, 0.3% active;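 active means mean replicate activation score at least 90 and every replicate individually at or above 90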;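 further: higher luciferase means less miR-122 activity so hits act as miR-122 inhibitors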
C2C12 statin: suppression of simvastatin myotoxicity. 330,000 tested, 0.78% active. rescue of ATP level, % at 7.49 µM. C2C12 myotubes + simvastatin, ATP luminescence, 48 h; scaled: DMSO 0, geranylgeraniol control 100;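 active means mean ATP rescue above about 67%, or every replicate alone reaching that limit, limit read from the data, passing the limit was not always enough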;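 further: myotubes were challenged with 10 µM simvastatin during compound exposure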
NSD2 inh: inhibitors of human histone methyltransferase NSD2 | O96028 | inhibition, % at 12.5 µM | 310,000 tested, 0.54% active | NSD2 peptide methylation, AlphaScreen, 120 min; in the data active means inhibition above about 50%
Target sequence (O96028 whole entry, looked up): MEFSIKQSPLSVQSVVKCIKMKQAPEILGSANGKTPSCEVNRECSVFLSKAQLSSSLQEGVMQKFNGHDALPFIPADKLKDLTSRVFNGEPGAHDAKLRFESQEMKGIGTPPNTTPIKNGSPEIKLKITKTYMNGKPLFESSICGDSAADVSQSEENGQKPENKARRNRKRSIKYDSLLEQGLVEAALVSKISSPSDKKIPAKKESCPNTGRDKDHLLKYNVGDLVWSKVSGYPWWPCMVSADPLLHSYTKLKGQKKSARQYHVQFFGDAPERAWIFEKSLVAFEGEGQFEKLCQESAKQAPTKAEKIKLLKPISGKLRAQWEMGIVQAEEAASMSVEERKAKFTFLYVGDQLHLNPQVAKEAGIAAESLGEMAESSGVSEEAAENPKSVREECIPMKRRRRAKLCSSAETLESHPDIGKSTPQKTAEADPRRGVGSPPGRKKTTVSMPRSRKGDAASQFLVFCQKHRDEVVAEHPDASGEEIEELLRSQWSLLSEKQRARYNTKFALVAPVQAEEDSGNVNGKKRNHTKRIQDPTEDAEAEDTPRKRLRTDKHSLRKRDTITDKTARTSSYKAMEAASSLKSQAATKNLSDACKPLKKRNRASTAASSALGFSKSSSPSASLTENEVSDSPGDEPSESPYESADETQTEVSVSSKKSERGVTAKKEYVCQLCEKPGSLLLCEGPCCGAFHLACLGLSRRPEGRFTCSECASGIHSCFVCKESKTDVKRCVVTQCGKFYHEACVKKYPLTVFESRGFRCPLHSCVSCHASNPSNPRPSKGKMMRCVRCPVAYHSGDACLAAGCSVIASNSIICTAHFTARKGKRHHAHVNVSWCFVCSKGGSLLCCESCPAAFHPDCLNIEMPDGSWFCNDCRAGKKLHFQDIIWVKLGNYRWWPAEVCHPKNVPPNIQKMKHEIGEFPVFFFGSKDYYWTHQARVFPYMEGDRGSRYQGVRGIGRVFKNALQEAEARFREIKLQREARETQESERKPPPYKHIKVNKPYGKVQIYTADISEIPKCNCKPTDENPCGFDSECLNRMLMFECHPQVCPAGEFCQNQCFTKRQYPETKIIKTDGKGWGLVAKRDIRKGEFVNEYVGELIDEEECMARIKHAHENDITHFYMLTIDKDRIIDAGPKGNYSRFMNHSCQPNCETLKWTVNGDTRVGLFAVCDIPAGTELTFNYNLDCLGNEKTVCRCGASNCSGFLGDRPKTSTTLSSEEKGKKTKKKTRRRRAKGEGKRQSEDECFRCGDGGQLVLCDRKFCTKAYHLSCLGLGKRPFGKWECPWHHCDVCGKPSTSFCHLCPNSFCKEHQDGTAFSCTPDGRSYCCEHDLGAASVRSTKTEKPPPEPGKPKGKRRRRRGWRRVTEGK
AlphaScreen art: counter-screen for NSD2 inhibitors: AlphaScreen artifacts. AC35, µM (doses to about 10 µM). 1,500 tested, 9.4% active. shares compounds with NSD2 inh. AlphaScreen artifact counterscreen, preloaded methylated H4 peptide; call rule not given here
A number is an active result; - = inactive; ? = inconclusive; . = not tested or not shown.

SMILES	PglD DTNB	miR122 inh	C2C12 statin	NSD2 inh	AlphaScreen art
COCCn1c2nc(=O)n(-c3ccccc3)c(=O)c-2nc2ccccc21	.	.	.	50.4	-
CCN(CC)CCNC(=O)c1ccc(CS(=O)(=O)c2ccccc2C)o1	-	-	-	51	-
C/C(=C\C(=O)c1cccnc1)Nc1ccc(O)cc1	-	-	-	78	-
CCCCCOC(=O)c1c(N)n(CCOC)c2nc3ccccc3nc12	-	-	-	61	-
Nc1cc(=O)[nH]c(SCC(=O)Nc2ccc(Cl)c(Cl)c2)n1	-	-	-	116	-
O=C(O)CN1C(=O)/C(=C/c2ccc(SCc3ccccc3)o2)SC1=S	.	-	-	54	-
Cc1nc(C)c(C(=O)Nc2ncc([N+](=O)[O-])s2)o1	-	-	-	50	-
Cc1ccc(C(=O)NC(=S)NNC(=O)c2ccccc2O)cc1	-	.	-	50	-
COc1ccc(NC(=O)N(C)C[C@@H]2Oc3c(NC(=O)Nc4ccc(F)cc4)cccc3C(=O)N([C@H](C)CO)C[C@H]2C)cc1	-	-	-	.	.
CCCOc1ccc(-c2nc(SCc3ccccc3)[nH]c(=O)c2C#N)cc1OC	-	-	-	66	-
N#Cc1c(N)n(-c2ccccc2)c(=O)c2cc([N+](=O)[O-])ccc12	-	-	-	-	.
COc1ccc(Cl)cc1NS(=O)(=O)c1cc(Br)cnc1N	-	-	-	-	.
C[C@H](CO)N1C[C@H](C)[C@@H](CN(C)Cc2cccnc2)Oc2ncc(C3=CCCC3)cc2C1=O	-	.	-	.	.
COc1cccc(CN2C(=O)C(C)N(C(=O)c3c(F)cccc3F)c3ccccc32)c1 (configuration not stated)	-	-	-	104	-
O=C(c1ccccc1)N1C[C@@H]2[C@H](c3ccccc31)[C@@H](CO)N2C(=O)c1cccc(F)c1	-	-	-	.	.
CC(=O)c1cc(C)ccc1OC(=O)CCN1C(=O)C2C3c4ccccc4C(c4ccccc43)C2C1=O (configuration not stated)	-	.	-	-	.
Cc1c(NC(=O)C(C)OC(=O)c2sc3ccccc3c2Cl)c(=O)n(-c2ccccc2)n1C (configuration not stated)	.	-	-	-	.
Cc1cccc(N2NC(=O)/C(=C/c3ccc(-c4ccc(Cl)c(C(=O)O)c4)o3)C2=O)c1	.	.	.	76	-
Cc1ccc(S(=O)(=O)N(C)C[C@H]2Oc3ccc(NS(=O)(=O)c4cn(C)cn4)cc3CC(=O)N([C@@H](C)CO)C[C@@H]2C)cc1	.	-	-	.	.
Cc1noc(C)c1S(=O)(=O)N(C)C[C@H]1Oc2ccc(NC(=O)NC(C)C)cc2CC(=O)N([C@@H](C)CO)C[C@H]1C	-	-	-	.	.
Cc1cc(C=O)c(C)n1-c1ccc(Cl)c(C(=O)O)c1	.	-	.	166.7	-
CN(C)C(=O)C[C@H]1CC[C@@H]2[C@H](COC[C@H](O)CN2CC2CC2)O1	-	-	-	.	.
COc1ccc(NC(=O)c2ccc(F)c(F)c2)c2ccccc12	-	-	-	53.6	-
O=C(C1CCCC1)N1CCCCN2[C@H](C1)[C@@H](c1ccc(-c3cccc(F)c3)cc1)[C@@H]2CO	-	-	.	.	.
CCCNC(=O)C[C@H]1C[C@H]2c3cc(NC(=O)Nc4ccc(F)cc4)ccc3O[C@H]2[C@H](CO)O1	-	-	-	.	.
SMILES	PglD DTNB	miR122 inh	C2C12 statin	NSD2 inh	AlphaScreen art
CC(C)c1ccc2c(c1)[C@H]1OCC[C@H]1[C@@H](c1cccs1)N2	.	.	.	-	.
O=C(Nc1cccc(O)c1)c1ccc(Br)cc1	.	-	-	67	-
CCN(CC)CCNc1nc(SC)nc2sc3c(c12)CCN(C)C3	-	-	-	62	-
Cn1cnc(S(=O)(=O)N2C[C@H](O)COC[C@H]3O[C@@H](CC(=O)NC4CCCC4)CC[C@@H]32)c1	-	-	-	.	.
O=C(NC1CCCc2ccccc21)c1ccccc1OC(F)F (configuration not stated)	-	-	-	95	-
COc1ccc(NS(=O)(=O)c2cc(NC(=O)COc3ccccc3)ccc2N2CCOCC2)cc1	-	-	-	60	-
CN1/C(=N\O)c2cccc3cccc1c23	-	-	-	55	-
O=C(COc1cccc2cccnc12)Nc1nccs1	-	-	-	-	.
COc1ccc(C(=O)Nn2c(SCC(=O)c3ccc(Cl)cc3)nc3ccccc3c2=O)cc1	-	-	-	116	-
CN(C)c1cc(N/N=C/c2ccc(Cl)cc2)nc(N(C)C)n1	.	.	.	100	-
O=c1[nH]c(C2CCN(S(=O)(=O)c3ccc4c(c3)OCCO4)CC2)nc2c1nnn2Cc1ccccc1	-	-	-	-	.
COCCn1c(N)c(N(Cc2ccccc2)C(=O)c2cc(=O)[nH]c3ccccc23)c(=O)[nH]c1=O	-	-	-	93	-
CCOc1ccc(Br)cc1S(=O)(=O)Nc1ccc(Cl)c(S(=O)(=O)N(C)C)c1	-	-	.	-	.
CCNC(=O)C1CC(=O)N(Cc2ccc(F)cc2)C(=Nc2ccc(OC)cc2)S1 (configuration not stated)	.	.	.	-	.
CC(=O)C[C@H](O)CC(=O)[C@H]1OC(=O)CCCCCc2ccccc21	-	-	-	.	.
CCn1c(C)c(C(C)=O)c(N2CCC(C(N)=O)CC2)nc1=S	-	-	-	-	.
CC(C)NC(=O)Nc1ccc2c(c1)C(=O)N([C@@H](C)CO)C[C@@H](C)[C@@H](CN(C)S(=O)(=O)c1ccc(F)cc1)OCCCC[C@@H](C)O2	-	-	.	.	.
N#Cc1c(SCC(=O)Nc2nncs2)sc2c(O)cc(=O)[nH]c12	-	-	-	111	-
O=S(=O)(NCc1cccnc1)c1ccc(Cl)c(Cl)c1Cl	-	-	-	-	.
Cc1cccc(NC(=S)N2CCN(c3ccccc3F)CC2)c1C	-	-	-	57	-
COc1ccc(C(=O)OCC(=O)Nc2c(C)n(C)n(-c3ccccc3)c2=O)cc1	-	-	-	51	-
COc1cc(C(=O)NCc2ccco2)cc(OC)c1OC	.	.	.	-	.
CCN(CC)CCSc1nc2ccccc2c(=S)n1-c1ccccc1	.	.	.	108	-
C[C@@H]1CN([C@H](C)CO)C(=O)c2cccc(NC(=O)C3CCCCC3)c2O[C@@H]1CN(C)C(=O)Nc1ccc(F)cc1	-	-	-	.	.
Cc1ccccc1-c1noc(C23CC4CC(CC(C4)C2)C3)n1	-	-	-	63	-
C=CCn1c(NC(=O)c2ccc(Br)o2)c(S(=O)(=O)c2ccccc2)c2nc3ccccc3nc21	-	-	?	83	-
C[C@H](CO)N1C[C@H](C)[C@@H](CN(C)CC2CC2)Oc2c(NC(=O)C3CCOCC3)cccc2C1=O	-	-	-	.	.

Screening data deposited in PubChem by Broad Institute.
